In all, about 350,000 compounds went through this assay and about 550 (0.16%) were called active. The sample holds actives, similar compounds and a random draw of the others, so the mix is not that of the screen. Unmarked numbers belong to inactive results. Cut-off read from the data, not from the text of the source: active = activation mostly above about 9.7% (no sharp cut-off); inconclusive = no clear call, values can overlap the other calls; inactive = mostly below about 3.7%.

This is an account of results in PubChem BioAssay AID588436 (Broad Institute, 2011).

The assay can be described thus: induces V. cholerae light production without autoinducers, primary screen, BH1578 luxS cqsA deficient, single point (AID 588436). As to conditions: V. cholerae BH1578 lux reporter, luminescence, 6 h, at 18.7 µM; stronger effect = higher value.
For the compound `Cc1ccc(S(=O)(=O)NNC(=O)/C=C/c2cccc(F)c2)cc1`, the activation entry was “inactive”.

As to `CCOc1ccc(S(=O)(=O)N/N=C(\C)c2ccc(Cl)c(Cl)c2Cl)cc1`, the activation entry is “inactive”.

In the case of `CCN(CC(=O)NCC(=O)Nc1cccc(C)c1C)Cc1ccccc1`, the activation result is “inactive”.

`CCOC(=O)c1c(-c2cccc(N)c2)cn2ccccc12`: the activation was -1.18%.

For `C/C(=N\NS(=O)(=O)c1cccc([N+](=O)[O-])c1)c1cc2ccccc2o1`, the activation is -2.5%.

As to `O=C(COC(=O)CNC(=O)C1CCCCC1)NCc1ccccc1`, the activation entry was “inactive”.

On to `Cn1nnnc1NCc1ccc(Cl)c(Cl)c1`, for which the activation entry is “inactive”.

In the case of `O=C(C1CCCN(S(=O)(=O)c2ccccc2)C1)N1CCN(c2ccc(F)cc2)CC1` (stereo not given), the activation result was “inactive”.

For `CC(=O)Nc1cccc(-c2cc3nc(NCc4cccnc4)n(C)c(=O)c3s2)c1`, the activation entry was “inactive”.

As to `CC1Cc2ccccc2N1S(=O)(=O)c1ccc(Cl)nc1` (stereo not given), the activation entry is “inactive”.

Consider `COc1cc(N/C=C2\CC(=O)NC(C)=C2C#N)cc(OC)c1OC`, for which the activation is -0.38%.

Regarding `N#Cc1c(C(F)(F)F)cc(-c2cccs2)nc1N1CCCCC1`, the activation is -0.871%.

Turning to `CCCNC(=O)C1(C)CCCN(Cc2cccc(C(F)(F)F)c2)C1` (stereo not given), the activation entry was “inactive”.

With `Cc1ccc(CNC(=O)C2CCCN2S(=O)(=O)c2ccc3c(c2)C(C)(C)C(=O)N3C)cc1` (stereo not given), the activation was -0.135%.

For `CC(=O)OCCN(CCCn1c(-c2ccncc2)nc2ccccc21)c1nc(-c2ccc(C)cc2)cs1`, the activation was -0.447%.

Turning to `Cc1cccc(C(=O)OCC(=O)NC(C)C2CC3CCC2C3)c1O` (stereo not given), the activation result is “inactive”.

`COc1ccc(S(=O)(=O)N2CCN(c3cnccn3)CC2)cc1`: the activation is 42.2% (active).

`COc1ccc(CNc2nnnn2C)cc1`: the activation is 25.8% (active).

On to `COCCNC(=O)c1ccc2c(c1)ncn2-c1ccc(C)c(Cl)c1`, for which the activation result is “inactive”.

As to `COc1cccc(N(C(=O)CNC(=O)c2ccco2)C(C(=O)NC2CCCCC2)c2cccnc2)c1` (stereo not given), the activation is 0.162%.

Consider `COc1ccc(-c2cc(C)nc3nc(N)nn23)cc1`, for which the activation is -1.41%.

Consider `NC(c1csc(NC(=O)Nc2cccc(C(F)(F)F)c2)n1)C1CCCCC1` (stereo not given), for which the activation entry is “inactive”.

With `O=C(NCc1ccc(Cl)cc1)C(=O)NCC1CCCN1S(=O)(=O)c1cccs1` (stereo not given), the activation entry is “inactive”.

Take `Cn1ccc(=Nc2ccc(NC(=O)c3ccc(N=c4ccn(C)c5ccc([N+](=O)[O-])cc45)cc3)cc2)cc1`: the activation is 52.2% (active).

`COC(=O)C1=C(C)N=C2SC(C)C(=O)N2C1/C=C/c1ccccc1` (stereo not given): the activation result is “inactive”.

For the compound `COc1ccc2ccccc2c1CNc1nnnn1C`, the activation entry is “inactive”.

Regarding `CCOc1ccccc1NC(=O)CCc1nnc2ccc(NCc3ccco3)nn12`, the activation was -0.0905%.

In the case of `O=C(Nc1ccc(F)cc1)c1cc2c(s1)CCCC2`, the activation is 0.953%.

With `CCOC(=O)C1(CCOc2ccccc2)CCN(Cc2cc(OC)cc(OC)c2)CC1`, the activation was 21.2% (active).

With `COCC1CCCCN1C(=O)c1cc(COc2ccc(C)c(C)c2)on1` (stereo not given), the activation entry is “inactive”.

As to `CCCCn1nnnc1NCc1cc(OC)c(OC)c(OC)c1`, the activation result is “inactive”.

For `CCN(CC(=O)NCc1ccc(Cl)cc1)C(=O)c1c(C)noc1C`, the activation result is “inactive”.

As to `COc1cccc(NS(=O)(=O)c2ccc3[nH]cc(C(=O)NCCCOC(C)C)c(=O)c3c2)c1`, the activation entry is “inactive”.

Turning to `Cc1nc(-c2ccc(Cl)cc2)sc1C(=O)CBr`, the activation is -3.57%.

As to `Cc1ccc(C)c(NC(=O)c2cc(-c3cc(C)cc(C)c3O)n[nH]2)c1`, the activation is 1.16%.

Consider `CN(CCc1ccccc1)c1ccc([N+](=O)[O-])cn1`, for which the activation result is “inactive”.

Consider `Cc1nonc1C1CCCN1Cc1nc(-c2ccc(F)cc2F)oc1C` (stereo not given), for which the activation was 2.27%.

Turning to `Cc1noc(C)c1S(=O)(=O)N(C)Cc1ccccc1`, the activation result was “inactive”.

On to `CCN(CC)c1nc(-c2ccccc2)cc(C(F)(F)F)c1C#N`, for which the activation is 17.9% (active).

As to `CCC(=O)Nc1ccc(S(=O)(=O)NCC2CCCO2)cc1` (stereo not given), the activation is -0.618%.

Turning to `CC(=O)N1C(=O)C2(Nc3ccccc3N2)c2ccccc21`, the activation entry is “inactive”.

As to `CC(C)CC(=O)N1CCN(Cc2ccccc2Br)CC1`, the activation is 144% (active).

With `NC(=O)C1CC=CCC1C(=O)OCC(Cl)=C(Cl)Cl` (stereo not given), the activation was -0.395%.

As for `CCN(CC)S(=O)(=O)c1ccc2c3c(cccc13)C(=O)S2`, the activation entry is “inactive”.

For the compound `CCNC(=O)C1(C)CCN(Cc2ccc(C(=O)OCC)o2)C1` (stereo not given), the activation was -0.406%.

For `O=C(NCc1cccs1)c1ccc(CS(=O)Cc2ccccc2Cl)o1` (stereo not given), the activation is -3.95%.

On to `COC(=O)c1ccc(N(CC(=O)NC2CCCC2)C(=O)CNC(=O)c2ccco2)cc1`, for which the activation was -0.813%.

For `CCOC(=O)C1(CCOc2ccccc2)CCN(Cc2ccc(C#CCCO)cc2)CC1`, the activation result was “inactive”.

Regarding `CCN(CC(=O)Nc1cc(Cl)ccc1C)C(=O)CSCc1ccccc1`, the activation is 1.13%.

In the case of `COc1ccc(-n2ncc3c2CC(C)(C)CC3NC(=O)CCc2c(C)noc2C)cc1` (stereo not given), the activation is -0.606%.

For `CC1(C)C=C2[C@H]3CC[C@@H]4[C@@]5(C)CCC(=O)C(C)(C)[C@@H]5CC[C@@]4(C)[C@]3(C)CC[C@@]2(C(=O)O)CC1`, the activation result is “inactive”.

In the case of `CCNC(=S)Nc1ccc(OC(F)(F)F)cc1`, the activation was 20.7% (active).

In the case of `Fc1c(F)c(C(F)(F)F)c(F)c(F)c1N1CCN(c2ccc3nnc(C(F)(F)F)n3n2)CC1`, the activation was 0.463%.

As for `CCCn1nnnc1NCc1ccc(OC)cc1`, the activation was 495% (active).

Regarding `Cc1ncoc1C(=O)NCCC(c1ccccc1)c1ccccc1`, the activation result is “inactive”.

Consider `O=C(Cc1ccc2c(c1)CCCC2)Nc1ccccc1Cl`, for which the activation was 159% (active).

Take `O=C(c1ccc(F)cc1)N1CCC(C(=O)N2CCN(S(=O)(=O)c3ccccc3Br)CC2)CC1`: the activation entry is “inactive”.

On to `Cc1nc(-c2ccccc2)cn2c1nc1ccccc12`, for which the activation result is “inactive”.

Take `COC(=O)CN1C(=O)C(C)(C)Oc2ccc(C(=O)Nc3cccc(OC)c3)cc21`: the activation was -0.813%.

Consider `O=S(=O)(c1cccc(C(F)(F)F)c1)N1CCN(c2cnccn2)CC1`, for which the activation result was “inactive”.

In the case of `CC(=O)OC(C)C[N+](C)(C)C` (stereo not given), the activation is 22.9% (active).

As for `Cn1c(C(=O)O)ccc1S(=O)(=O)N(Cc1ccccc1)Cc1ccccc1`, the activation entry was “inactive”.

For `CCCCNC(=O)Cn1nc(C)c(S(=O)(=O)N2CCOCC2)c1C`, the activation entry was “inactive”.

Take `CCN1CN(Cc2ccccc2)CNC1=S`: the activation result is “inactive”.

With `COc1ccc(NC(=O)CN2C(=O)C(c3ccccc3)=NC23CCCCCC3)cc1OC`, the activation is -0.396%.

Turning to `CCC1CCCCN1C(=O)Nc1cccc(NC(=O)N2CCCCC2CC)c1` (stereo not given), the activation entry was “inactive”.

Consider `CC(CCc1ccccc1)NCC(O)c1cccc([N+](=O)[O-])c1` (stereo not given), for which the activation is -0.322%.

`CCc1nc2c(OCCOc3ccccc3)cccn2c1N(C=O)Cc1ccc(OC)cc1`: the activation was 4.55%.

As to `Cc1cc(C(=O)OCC(=O)Nc2ccccc2Cl)c(C)o1`, the activation was 11.9%.

For the compound `COc1ccc(Cl)cc1NC(=O)C1CC(=O)N(c2ccc(F)cc2)C1` (stereo not given), the activation was -0.72%.

As to `COc1cc(OC)cc(C(=O)Nc2ccc(-c3nc4ccccc4o3)c(O)c2)c1`, the activation is -1.79%.

On to `COc1ccc(C(C)C)cc1-c1ccc2nncn2c1`, for which the activation is -1.12%.

As to `Cc1c(Br)c([N+](=O)[O-])nn1CC(=O)Nc1sc2c(c1C(=O)OC(C)C)CCC(C)C2` (stereo not given), the activation was -0.23%.

With `COP1(=O)C[C@@H](O)[C@@H](O)[C@@H](COCc2ccccc2)O1` (stereo not given in full), the activation result was “inactive”.

With `CNc1cncc(-c2cccc(C(=O)N3CCOCC3)c2)n1`, the activation was 3.33%.

Turning to `Cc1cc(-n2cnc(-c3cn(C)nc3C)n2)no1`, the activation entry is “inactive”.

Consider `COc1ccccc1NC(=O)c1cc(N2C(=O)C3C4CCC(C4)C3C2=O)ccc1Cl` (stereo not given), for which the activation entry was “inactive”.

In the case of `COC(CNC(=O)Cn1ncc2ccsc2c1=O)OC`, the activation entry was “inactive”.

As to `Cc1cc(C)nc(SCc2cn3c(C)cc(C)nc3n2)n1`, the activation was -0.12%.

`CS(=O)(=O)N1CCCC(C(=O)Nc2ccccc2C(F)(F)F)C1` (stereo not given): the activation was -3.85%.

With `OC[C@@H]1CN(Cc2cccs2)C[C@H](n2cnc3c(Nc4ccccc4)ncnc32)O1`, the activation is -0.66%.

As for `COc1ccc(CNC(=O)C(c2ccc(O)cc2)N(Cc2ccco2)C(=O)c2snc(C(N)=O)c2N)cc1` (stereo not given), the activation was 0.29%.

Turning to `Cc1c(C(=O)O)nnn1-c1nonc1N`, the activation is 1.08%.

On to `CCOc1ccc(OCc2cccc(C(=O)N(CC)CC)c2)cc1`, for which the activation was -0.345%.

Consider `COc1ccccc1C(=O)NCCn1cc(SCC(=O)NCc2ccco2)c2ccccc21`, for which the activation is -0.41%.

Turning to `Cc1nn(C)c(C)c1S(=O)(=O)N1CCC(CO)(Cc2ccc(Cl)cc2)CC1`, the activation was -0.416%.

Take `COC(=O)c1ccc(CNC(=O)Cn2cc(C)c(=O)[nH]c2=O)cc1`: the activation is -1.31%.

Turning to `COC(=O)c1ccc(C2NC(=O)NC(C)=C2C(=O)N(C)C)cc1` (stereo not given), the activation is -3.1%.

As to `O=C(O)CCCCCCCCc1cn(CN2C(=O)c3ccccc3C2=O)nn1`, the activation is -0.601%.

`Cc1onc(-c2ccccc2)c1C(=O)N1CCN(S(=O)(=O)c2ccccc2C(F)(F)F)CC1`: the activation was -0.206%.

Turning to `O=[N+]([O-])c1ccc2nc(-c3ccccn3)[nH]c2c1`, the activation result was “inactive”.

On to `CN(CC(=O)NC1CCCCC1)S(=O)(=O)c1cccc2cccnc12`, for which the activation was -0.233%.

Turning to `COc1ccc(N(CC(=O)NC2CCCCC2)C(=O)CNC(=O)c2ccco2)c(OC)c1`, the activation was 16.7% (active).

`Cc1cccc(N2CCN(C(C)C(=O)N3CCc4ccccc43)CC2)c1C` (stereo not given): the activation is -0.336%.

Regarding `CC(C)(C)c1ccc(/C=C2\Oc3c(ccc(O)c3CN3CCN(CCO)CC3)C2=O)cc1`, the activation was -0.166%.

Turning to `CS(=O)(=O)c1sc(C(=O)NC(=S)Nc2ccc(OC(F)(F)F)cc2)c2c1C=CCC2`, the activation was 0.546%.

For `CN(CC1CCCO1)S(=O)(=O)c1ccc(C(=O)Nc2ccc([N+](=O)[O-])cc2)cc1` (stereo not given), the activation entry was “inactive”.

Turning to `CCN(CC(=O)NCc1ccc(Cl)cc1)C(=O)CSc1ccccc1`, the activation was 39.3% (active).

With `Cc1cccc(C)c1NC(=O)COC(=O)c1ccccc1O`, the activation is -0.155%.

For the compound `O=C(CN1CCCCC1)Nc1ccc(Br)cc1C(=O)c1ccccc1Cl`, the activation was -0.319%.
